The campaign covered roughly 52,000 compounds. About 4,300 (8.3%) were called active. This is one part of a sample in which actives are shown more often than they occur. A number with no mark means an inactive call. Rule as the data show it: active = survival mostly below about 52% (no sharp cut-off); inactive = mostly above about 56%.

For the assay, the system named is DeltatarO mutant. The assay is described as follows: growth inhibition of S. aureus wild type versus tarO mutant, primary screen, teichoic acid synthesis inhibitors, RN4220, OD600 (AID 463173). Conditions: OD600, 18 h, active compounds read low, screened at 18.75 µg/mL (by protocol).
As to `CC(C)Oc1ccc(CNS(=O)(=O)c2ccc3c(c2)C(C)(C)C(=O)N3C)cc1`, the survival is 84%.

For `COc1ccc(Cn2nnnc2C(c2ccccc2)N2CCC(C)CC2)cc1` (stereo not given), the survival is 68%. On to `COC(=O)c1c(NC(=O)CCCOc2ccccc2C)sc2c1CCC2`, for which the survival was 4% (active). For the molecule `CCC(C)(C)n1nnnc1C(c1ccccc1)N1CCc2ccccc2C1` (stereo not given), the survival was 79%. `Cc1cc(Nc2cccc(C(F)(F)F)c2)nc2ccc(NC(=O)c3ccc(N(C)C)cc3)cc12`: the survival was 55%. The result for `Cc1ccc(-c2cnc(NCc3ccc(C(F)(F)F)cc3)n2C)cc1` reads -5% (active); that for `COc1ccc(CNC(=O)c2c3c(nc4ccccc24)C(=O)N(C2CCCCC2)C3)c(OC)c1`, 32% (active).

Turning to `Cc1c(Cl)cccc1NC(=O)Cn1cnc2nc3c(cc2c1=O)CCCC3`, the survival is 126%.

Turning to `CCOc1ccccc1N1CC(c2nc3ccccc3n2CCCCOc2ccccc2)CC1=O` (stereo not given), the survival is 59%.

In the case of `O=S(=O)(c1ccc2[nH]c3c(c2c1)CCCCC3)N1CCN(c2ccccc2)CC1`, the survival was 91%.

On to `Cc1cc(C)c(/C=C/c2onc(C)c2S(=O)(=O)N2CCC(C(=O)NCc3ccco3)CC2)c(C)c1`, for which the survival was 90%. For `Cc1ccc(CCNC(=O)CCc2cn(Cc3ccccc3C)c3ccccc23)cc1`, the survival was 68%. The result for `CC1=C(c2ccc(C(C)C)cc2)S(=O)(=O)N=C1N1CCC(C(=O)NCCc2ccco2)CC1` reads 6% (active); that for `CCn1c(CN2CCOCC2)nc2cc(NC(=O)c3cc(OC)c(OC)c(OC)c3)ccc21`, 89%. For `O=S(=O)(c1ccc(Br)cc1)c1nc(-c2ccco2)oc1SCc1ccccc1Cl`, the survival is 149%. As to `COCCCNC(=O)CCCn1c(=O)c2ccccc2n(CC(=O)Nc2ccc(C)cc2Cl)c1=O`, the survival is 96%. The result for `FC(F)(F)c1cc(-c2ccccc2)nc2cc(-c3ccc(Br)cc3)nn12` reads 42% (active); that for `CCN1/C(=C2\C(=O)N(c3ccc(Cl)cc3)N=C2C)C=Cc2ccccc21`, 68%; that for `Cc1cc2c(cc1S(=O)(=O)N(CCO)Cc1ccccc1)OCC(=O)N2`, 46% (active). The result for `COc1ccccc1C(=O)Nc1ccc(OCc2cc(=O)n3cccc(C)c3n2)cc1` reads 94%; that for `Cc1nc2c(C(=O)NCCc3ccccc3)cnn2c(C)c1Cc1c(F)cccc1Cl`, 79%. To `CCN(CC)C(=O)c1sc2c(c1C)c(=O)n(-c1ccc(C)c(C)c1)c(=O)n2Cc1cc(=O)n2ccccc2n1` belongs 84%; to `COCCCN1C(=O)c2[nH]nc(-c3ccccc3O)c2C1c1ccc(OC)cc1` (stereo not given), 53%. As for `Cc1cccc(N2CCN(c3ccc(NC(=O)c4ccccc4)cc3C(=O)O)CC2C)c1` (stereo not given), the survival is 81%. `NS(=O)(=O)c1ccc(CCNC(=O)C2CCN(c3ncnc4c3nc3n4CCCCC3)CC2)cc1`: the survival was 83%.

The record behind these values is PubChem BioAssay AID463173 (ICCB-Longwood Screening Facility, Harvard Medical School, 2010).
